# Screening data as filed in PubChem.
# ALDH1A1 inh: qHTS Assay for Inhibitors of Aldehyde Dehydrogenase 1 (ALDH1A1). Aldehyde dehydrogenase 1A1 (Homo sapiens), P00352. Purified ALDH1A1, NADH fluorescence, propionaldehyde substrate. Potency, µM (series often up to 75.3 µM), for the others: top-dose activity, negative = inhibition, hits mostly inhibitors. actives 7.3% (n = 220,000); active means well fitted inhibition curve with a large enough effect, not every such curve was filed as active; inconclusive means small, poorly fitted or top-dose-only effect, or another doubt; inactive means no such curve, though single readings can be large or run the other way;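 further: plate controls were no enzyme wells and a reference inhibitor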
# Target sequence (P00352 whole entry, looked up): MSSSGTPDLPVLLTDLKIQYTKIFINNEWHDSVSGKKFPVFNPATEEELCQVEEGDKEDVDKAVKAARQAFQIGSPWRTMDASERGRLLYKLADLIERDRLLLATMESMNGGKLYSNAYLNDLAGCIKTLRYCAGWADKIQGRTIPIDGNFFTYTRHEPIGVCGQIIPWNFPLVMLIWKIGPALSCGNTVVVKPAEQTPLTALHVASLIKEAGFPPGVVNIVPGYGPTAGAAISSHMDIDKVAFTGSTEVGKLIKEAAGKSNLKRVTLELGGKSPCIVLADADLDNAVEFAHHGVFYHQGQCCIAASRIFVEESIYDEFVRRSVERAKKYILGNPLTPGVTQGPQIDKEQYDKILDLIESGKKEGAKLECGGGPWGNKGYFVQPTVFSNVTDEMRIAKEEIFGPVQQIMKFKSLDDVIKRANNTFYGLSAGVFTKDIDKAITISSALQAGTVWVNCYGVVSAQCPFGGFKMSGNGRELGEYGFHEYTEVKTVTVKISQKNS
# PLK1 PBD block: qHTS for Inhibitors of PLK1-PDB (polo-like kinase 1 - polo-box domain): Primary Screen; AID 720504, 2013; Serine/threonine-protein kinase PLK1 (Homo sapiens), P53350; Potency, µM, without a hit: max response, negative = inhibition, hits mostly inhibitors; Plk1 PBD binding of FITC phosphopeptide, fluorescence polarization; actives 2.8% (n = 360,000); further: series mostly up to about 57 µM; nearly all actives have a fitted effect of over 65% in size
# Gal4-VP16 FLuc: VP16 counterscreen qHTS for inhibitors of ROR gamma transcriptional activity. Drosophila S2 Gal4-VP16 UAS-luciferase, luminescence, 20 h. actives 3.5% (n = 310,000). Potency, µM (titrated, usually from 53.6 µM), inactives show at the top dose activity, negative = inhibition, actives largely listed as inhibitors;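 further: Gal4-VP16 expression switched on by copper sulfate through the metallothionein promoter; nearly all actives have a fitted effect of over 50% in size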
# Sfp inh: qHTS Assay for Inhibitors of Bacillus subtilis Sfp phosphopantetheinyl transferase (PPTase); Biochemical Sfp PPTase activity, qHTS; Potency, µM, without a hit: largest response in the series, negative = inhibition, hits mostly inhibitors; 4'-phosphopantetheinyl transferase ffp (Bacillus subtilis), Q9F4F7; actives 3.5% (n = 310,000); AID 1490, 2009;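 further: the enzyme is Sfp with the accession as filed and its product quenches rhodamine fluorescence; 0% = enzyme reaction without inhibitor and -100% = no enzyme wells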
#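 With Hepes-Na pH 7.6 buffer containing 10 mM MgCl2, Sfp (15 nM) modified BHQ-2-YbbR (12.5 uM) using rhodamine-CoA (5 uM). Two reads 30 minutes apart at 525/598 nm yielded each well's rate.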
# RORgamma inh: qHTS for inhibitors of ROR gamma transcriptional activity | Drosophila S2 Gal4-RORgamma UAS-luciferase reporter, 20 h | Potency, µM (doses to about 53.6 µM), for the others: at the top dose activity change, negative = inhibition, hits mostly inhibitors | actives 5.4% (n = 310,000) | AID 2551, 2010; further: nearly all actives have a fitted effect of over 60% in size
#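 Compounds are pin-transferred onto Drosophila Schneider cells expressing a copper-inducible Gal4–ROR gamma transactivation domain fusion. After 1 hr, copper sulfate is added to 700 uM final; luciferase is read 20 hr later.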
# Active calls of the source: *; u = inconclusive; x = no result shown; [ ] = another dose, or the depositor's remark. Sampled rows, rich in hits. Any-hit rate of the full collection: about 12%. Unless noted, the call rests on the fitted dose curve; in most records, active means well fitted curve in the direction sought with a large enough effect; inconclusive means small, poorly fitted or top-dose-only effect, or another doubt; inactive means no such curve, though single readings can be large; an effect the other way counts as inactive or inconclusive. Unless noted, on the % scale 0 is the no-effect control and ±100 the full control effect; potency means the concentration at half of the fitted maximal effect.
SMILES,ALDH1A1 inh,PLK1 PBD block,Gal4-VP16 FLuc,Sfp inh,RORgamma inh
COc1ccc(CNc2ncncc2-c2ccccc2C(F)(F)F)c(OC)c1,-5.1%,x,3.5%,-14.5%,10.8%
CCCc1ccc(Oc2coc3cc(OCC(=O)Nc4ccccc4C)ccc3c2=O)cc1,-3.5%,-7.3%,u,10.3%,u
O=C(Nc1ncn[nH]1)c1cccc(F)c1,x,3.0%,x,x,x
S=C(N/N=C1\C2CN3CCN(C2)CC1(c1ccccc1)C3)Nc1ccccc1,4.0%,-0.6%,2.82µM*,-9.7%,5.01µM*
CC1CC(C)(C)NC(=S)N1CCCC(=O)Nc1ccc(F)c(F)c1 (configuration not stated),1.8%,-7.9%,u,17.0%,u
O=C(O)c1cccc(Cl)c1Cl,3.8%,x,2.0%,x,-0.8%
CCC1(C)N=C(c2ccc3c(c2)OCO3)CC(c2ccccc2O)N1 (configuration not stated),-5.5%,26.7µM*,9.4%,2.0%,u
CCc1ccc(CNC(=O)c2ccc3nc(C4CCCCC4)oc3c2)nc1,x,x,11.2µM*,-0.7%,6.31µM*
Cc1ccc(OCCOCCN2CCN(C)CC2)c([N+](=O)[O-])c1,u,-7.9%,1.9%,79.4µM*,-5.3%
O=C(NCc1cccnc1)c1ccc(NC(=O)c2ccc([N+](=O)[O-])cc2)cc1,x,-4.7%,-6.2%,-5.3%,3.9%
COc1ccc(/C=C/CN2CCC(C(=O)NC(c3ccc(F)cc3)c3ccc4ccccc4n3)CC2)cc1 (configuration not stated),x,-9.8%,x,x,x
COC(=O)C1=C(C(=O)OC)[C@@H]2Nc3ccccc3[C@@]23C[C@@H](C(=O)OC)N(S(=O)(=O)c2cccs2)C3=N1,17.4%[13.5 µM],x,x,-7.4%,x
COc1ccc2nc(/N=C\N(C)C)sc2c1,-7.9%,-14.7%,-5.7%,-11.4%,-3.7%
O=C(N/N=C/C=C/c1ccccc1)c1cccs1,4.4%,-12.4%,2.82µM*,-5.7%,2.82µM*
Cn1cnc(S(=O)(=O)N2CCCCC2c2cc(C(=O)Nc3cccc4c3CCCC4)no2)c1 (configuration not stated),x,-13.9%,x,x,x
CCCNC(=S)Nc1ccc(Oc2ccccc2)cc1,6.6%,-27.9%,11.2µM*,-8.1%,12.6µM*
C=CCn1c(-c2ccc3ncccc3c2)n[nH]c1=S,x,-0.4%,u,-10.3%,u
Cc1ccc2[nH]c3c(c2c1)CN(C(=O)CN1CCN(c2ccccc2F)CC1)CC3,8.91µM*,x,5.5%,-0.4%,6.5%
N#CC1=C(N)SC(N)=C(C#N)C1CCc1ccccc1,u,24.3%,u,u,7.94µM*
COc1cccc(CNC(=O)CCl)c1,7.08µM*,-9.1%,-10.5%,12.5%,-17.9%
CC(c1ccccn1)N(Cc1ccco1)C(=S)Nc1cccc(F)c1 (configuration not stated),u,-5.4%,u,6.1%,12.6µM*
Cc1ccc(NC(=S)N(CCCN2CCOCC2)Cc2ccccn2)cc1Cl,-12.5%,-4.5%,u,31.6µM*,-94.8%
CC1CC(C)CN(C(=O)/C=C/c2ccc([N+](=O)[O-])s2)C1 (configuration not stated),2.82µM*,-11.7%,7.0%,u,-9.8%
COc1ccc(-c2c(C3C4C=CCCC4(C)C(=O)N3Cc3ccccc3)ccc3ccccc23)cc1OC (configuration not stated),x,x,-3.9%,-3.2%,-9.9%
CCCCCCNC(=O)Nc1ccc(S(=O)(=O)Nc2ccc(CCNC[C@H](O)COc3ccc(O)cc3)cc2)cc1,-3.5%,x,u,25.1µM*,u
SMILES,ALDH1A1 inh,PLK1 PBD block,Gal4-VP16 FLuc,Sfp inh,RORgamma inh
COc1ccc(C2NCCc3c2[nH]c2ccccc32)cc1COc1ccc(F)cc1 (configuration not stated),1.9%,-14.5%,8.91µM*,44.7µM*,10µM*
CC(=O)Nc1cc(C(=O)CSc2nnc(C3CC3)n2C2CC2)ccc1O,x,-13.4%,x,x,x
O=C(O)C[C@H](Cc1ccccc1)C(=O)O,-2.1%[13.5 µM],x,x,x,x
COc1ccc(S(=O)(=O)N2CCOCC2)cc1NC(=O)c1cc2c(s1)CCCC2,3.98µM*,0.1%,-6.4%,-10.7%,-5.5%
COc1cc(OC)cc(C(=O)NCC(=O)Nc2ccc(OC)c(Cl)c2)c1,x,-3.8%,0.3%,5.3%,38.5%
CN1C(=O)NC(c2ccc(O)cc2)C2=C1CN(c1ccc(O)cc1)C2=O (configuration not stated),-0.7%,0.3%,3.6%,22.2%,-1.5%
CN(C)NC(=S)Nc1ccc(S(=O)(=O)N2CCCCC2)cc1,-12.0%,-12.6%,5.62µM*,16.9%,2.82µM*
Clc1cccc(Cc2c(-c3ccccc3)nc3c4ccccc4ccn23)c1,x,5.2%,x,x,x
CC1=C(C(=O)Nc2ccc(C)cc2)C(c2cccs2)NC(=S)N1 (configuration not stated),u,-13.3%,u,9.5%,24.4%
CCc1nc2oc3cc(OC)ccc3c(=O)c2c(=O)n1Cc1ccco1,u,-18.1%,-23.4%,35.5µM*,28.8%
O=C(NCc1ccco1)c1cnn2c1NC(c1ccc(Br)cc1)CC2C(F)(F)F (configuration not stated),1.7%,2.99µM*,-2.6%,2.4%,u
O=C(Nc1ccc(OC(F)F)c(Cl)c1)C(c1ccccc1)c1ccccc1,14.1µM*,-11.0%,u,29.8%,u
COc1ccc([C@@H](Nc2ccccn2)c2cc(C(C)(C)C)cc(C(C)(C)C)c2O)cc1,11.0%[13.5 µM],x,x,x,x
C/C(Cl)=C/Cn1c(SC(C)C)nc2c1c(=O)[nH]c(=O)n2C,5.01µM*,u,-0.7%,u,4.4%
FC(F)(F)c1ccc(Cl)c(-n2c(-c3ccco3)n[nH]c2=S)c1,x,-13.1%,u,4.2%,u
Cc1ccc(Nc2nc(Nc3ccc(C)cc3)nc(SC3=NCCS3)n2)cc1,-4.5%,-7.4%,5.62µM*,16.3%,2.51µM*
O=C(NC(=S)Nc1ccc(S(=O)(=O)NC2CCCCC2)cc1)c1cccs1,2.2%,-12.5%,0.447µM*,11.8%,1.12µM*
Cc1ccc(C(=O)O/N=C2\CCS(=O)(=O)c3sccc32)cc1,u,-5.2%,1.4%,21.2%,8.2%
CC(C)CC1NC(=O)c2cc3ccccc3cc2-n2c1nc1ccc(F)cc1c2=O (configuration not stated),x,-3.6%,x,x,x
O=C(CN1CCCCCC1)Nc1ccc(F)c(F)c1,22.4µM*,-1.4%,-5.2%,-6.8%,-12.0%
O=C1OC(Nc2cc(Br)cc3cccnc23)c2ccccc21 (configuration not stated),5.6%,-14.4%,11.2µM*,u,u
COc1cc(/C=N/NC(N)=S)ccc1OCC(=O)Nc1ccc(C)cc1,25.1µM*,-27.2%,-2.5%,-14.0%,-20.0%
Cc1ccc(/C=N/Nc2ccc(C(=O)O)cc2)o1,2.8%,-7.1%,0.398µM*,11.1%,0.316µM*
CCN1CCCc2cc(CN(CCN3CCOCC3)C(=S)Nc3cccc(OC)c3)ccc21,15.8µM*,-5.5%,-3.2%[10 µM],20.6%,7.08µM*
CC(C)(C)c1ccc(C(=O)Nc2ncn[nH]2)cc1,4.9%,4.7%,u,19.0%,3.98µM*
C=CCOc1ccc(/C=C2\SC(N)=NC2=O)cc1OC,x,9.4%,1.1%,9.1%,3.9%
CC(=O)Nc1ccc(S(=O)(=O)Oc2ccc(C(=S)N3CCCCC3)cc2)cc1,14.1µM*,u,u,-28.0%,u
CCOc1ccc2[nH]c(=O)c(CN(CCO)C(c3nnnn3C3CCCCC3)C(C)C)cc2c1 (configuration not stated),12.6µM*,-7.8%,3.4%,89.1µM*,-2.2%
Cc1c2c(nc3ccccc13)CCC(C(C)(C)C)C2 (configuration not stated),-11.9%,0.2%,u,-19.0%,3.98µM*
